Bioassay records deposited in PubChem by National Center for Advancing Translational Sciences (NCATS).
Rows were chosen to be rich in hits. Some 7.3% of all compounds tested hit in one or more screens of this group.
KinaseGlo FLuc – blocks Kinase-Glo luciferase, a counter-screen artifact | Q27757 | Kinase-Glo luciferase, ATP luminescence, 8 min | Potency, µM (titrated, usually from 38.3 µM), for the others: top-dose activity change, negative = inhibition, most hits filed as inhibitors | 200,000 tested, 0.28% active; note: % is set by controls: 0 for no effect and ±100 for the full control effect; nearly all actives have a fitted effect of over 60% in size
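Compound is pinned into ATP-containing buffer (10 uM ATP, imidazole pH 7.2, 7 mM MgCl2). Kinase-Glo luciferase reagent is then added. Light output is recorded following an 8-min room-temperature incubation.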
FLuc counter – firefly luciferase modulation, counter-screen for miR-21 project; purified FLuc, Km substrates, luminescence inhibition; Potency, µM (highest dose often 57.5 µM), for the others: top-dose activity change, negative = inhibition, hits mostly inhibitors; 360,000 tested, 6.9% active;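 note: plate controls were vehicle for no effect and reference inhibitor for full effect; nearly all actives have a fitted effect of over 55% in size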
Target sequence (P08659 whole entry, looked up): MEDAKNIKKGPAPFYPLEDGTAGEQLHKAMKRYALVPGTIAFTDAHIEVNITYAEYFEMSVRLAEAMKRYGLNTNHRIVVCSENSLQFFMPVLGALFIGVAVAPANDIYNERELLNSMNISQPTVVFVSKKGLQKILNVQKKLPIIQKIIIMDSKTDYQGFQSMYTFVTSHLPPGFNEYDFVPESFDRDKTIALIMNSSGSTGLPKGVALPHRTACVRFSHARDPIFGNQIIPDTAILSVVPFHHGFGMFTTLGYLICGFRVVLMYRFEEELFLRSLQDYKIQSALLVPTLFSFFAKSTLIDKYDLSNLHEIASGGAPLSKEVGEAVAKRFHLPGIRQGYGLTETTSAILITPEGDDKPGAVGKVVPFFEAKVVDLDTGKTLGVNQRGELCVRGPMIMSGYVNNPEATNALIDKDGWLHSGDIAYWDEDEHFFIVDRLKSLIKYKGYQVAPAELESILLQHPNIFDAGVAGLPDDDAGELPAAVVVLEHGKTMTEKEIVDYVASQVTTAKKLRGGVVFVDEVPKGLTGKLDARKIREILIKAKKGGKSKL
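Purified P. pyralis luciferase, 10 nM final, with Km-level 10 uM D-luciferin and 10 uM ATP in 50 mM Tris acetate pH 7.5, 10 mM Mg acetate, 0.01% Tween-20, 0.05% BSA; 6-point qHTS titration about 60 µM downward; luminescence read.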
NPC1 promoter act – activates the NPC1 promoter; Huh7 NPC1 promoter luciferase reporter, 24 h; Potency, µM (highest dose often 9.22 µM), for inactives: at the top dose activation, most hits filed as activators; 320,000 tested, 2.4% active; AID 485313; note: % of control where 0% means no effect; nearly all actives have a fitted effect of over 60% in size
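Luminescence read-out of NPC1 promoter-driven luciferase in stably transfected Huh7 cells; compounds delivered in DMSO and left 24 h at 37C, 5% CO2, qHTS titration format.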
SMN2 splice enh – increases expression of the SMN2 splice variant; HEK293 SMN2-luciferase splicing reporter, luminescence, 30-36 h; 210,000 tested, 2.8% active; AID 1458; Potency, µM (top dose mostly 46.1 µM), for the others: at the highest dose activity change, positive = activation, most hits filed as activators; note: % of control where 0% means no effect; nearly all actives have a fitted effect of over 55% in size
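HEK293 cells carry an SMN2 […]–luciferase reporter in which exon 7 inclusion puts luciferase in frame. Cells were plated 10-12 h before compound addition, then incubated 30-36 h at 37C. ONE-Glo luminescence was read; sodium butyrate at 4.5 mM final served as control.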
Rab9 prom act – activators of Rab9 promoter | Huh7 Rab9 promoter-luciferase reporter, luminescence, 24 h | Potency, µM (titrated, usually from 9.22 µM), for the others: at the top dose activation, negative = inhibition, most hits filed as activators | 320,000 tested, 2.8% active | AID 485297; note: % of control where 0% means no effect; nearly all actives have a fitted effect of over 60% in size
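Huh7 cells stably carrying a Rab9 promoter-luciferase reporter, 1500 cells per well in OP-MEM I with 10% FBS, treated with compound 24 hours at 37C. Luciferase activity read by luminescence after 10 minutes with Amplite reagent.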
ELG1 genotoxic – inducers of genotoxicity in HEK293T ELG1-luciferase cells; 330,000 tested, 1.3% active; AID 504466; HEK293T ELG1-luciferase reporter, luminescence, 16 h; Potency, µM (series often up to 46 µM), inactives show top-dose activity change, positive = activation, actives largely listed as activators; note: % of control where 0% means no effect; nearly all actives have a fitted effect of over 60% in size
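After overnight (16 hr) compound treatment at 37 °C, ELG1-luciferase HEK293T cells were lysed with ONE-Glo; luminescence quantified 30 min later at room temperature.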
Starred values were filed as active, the others as inactive; ? = inconclusive; . = no result given; [ ] = dose if it differs, or a comment. Calls come from the whole dose curve; as a rule, active = well fitted curve in the direction sought with a large enough effect; inconclusive = small, poorly fitted or top-dose-only effect, or another doubt; inactive = no such curve, though single readings can be large; an effect the other way counts as inactive or inconclusive. Potency is the fitted concentration of half-maximal effect.

SMILES	KinaseGlo FLuc	FLuc counter	NPC1 promoter act	SMN2 splice enh	Rab9 prom act	ELG1 genotoxic
CCCCSc1nnc(-c2ccc(C)cc2)n1C	-4%	?	4µM*	?	3.5µM*	3%
Cc1ccc(S(=O)(=O)n2nc(-c3ccco3)nc2SCc2ccccc2)cc1	8%	24µM*	18%	16µM*	22%	15%
CC(C)[C@H](NC(=O)OCc1ccccc1)C(=O)N[C@H](C=O)Cc1ccccc1	-1%	.	5%[46.1 µM]	-21%	-3%[46.1 µM]	.
COc1cc(/C=C2/C(=N)N3C(=NC2=O)SN=C3S(=O)(=O)C(C)C)ccc1OC(=O)c1ccco1	.	13µM*	5%	.	0%	5%
COc1cc(NC(=O)Cn2cnc3c2c(=O)n(C)c(=O)n3C)c(OC)cc1Cl	.	-6%	.	-7%	.	.
Cc1ccc2oc(-c3ccc(NC(=O)CCC(=O)O)cc3)nc2c1	.	2.4µM*	.	11µM*	.	.
Cn1c(N)c(S(=O)(=O)c2ccc(Br)cc2)c2nc3ccccc3nc21	2%	0%	-2%	-1%	-9%	-5%
COC(=O)c1c(SCC(=O)Nc2cc(OC)cc(OC)c2)[nH]c2ccc(C)cc2c1=O	.	-13%	.	.	.	.
Fc1ccccc1-c1nc(-c2ccccc2)no1	?	0.6µM*	3.5µM*	11µM*	2.8µM*	?
N=C1/C(=C\c2ccc(OC(=O)c3ccco3)cc2)C(=O)N=C2SC=NN12	12%	15µM*	-2%	?	1%	-2%
CCCCc1nc2cc(C(=O)N3CCCC3)ccc2o1	.	?	?	.	2.8µM*	?
C(=C\n1nnc2ccccc21)/c1ccccn1	.	4.3µM*	2µM*	.	1.1µM*	?
COc1ccc(-c2nnc3sc(COc4ccc(C)cc4)nn23)cc1	-2%	?	2%	-1%	-5%	0%
O=C(CSc1cccs1)Nc1ccc2ccccc2c1	-8%	21µM*	?	9%	?	?
CC1=C(C(N)=O)C(c2cccc(Br)c2)n2nc(SCc3ccccc3)nc2N1 (centres undefined)	.	0%	.	8%	.	.
COc1ccc(CNC(=O)CSc2nnc(NC(=O)c3ccccc3F)s2)cc1	.	11µM*	3.2µM*	.	2.2µM*	?
O=C1CCCN1CCCNCC(O)c1ccccc1 (centres undefined)	.	-2%	0%	.	-4%	-5%
Cc1ccc(-c2nnc(N3CCCCCC3)c3ccccc23)cc1	.	19µM*	15%	.	9%	1%
COc1ccc(OCCC(=O)N2CCN(C)CC2)cc1	.	-3%	-5%	.	-5%	2%
COc1cccc(NC(=O)COC(=O)c2c(F)cccc2Cl)c1	1%	?	17%	.	?	?
Cc1ccccc1Nc1c(-c2ccc(N3CCOCC3)cc2)nc2ncccn12	3%	11µM*	14%	-11%	-1%	-6%
CCC(=O)N(Cc1cc2ccccc2[nH]c1=O)C(C)C	2%	0%	-4%	-34%	16%	23µM*
Cc1ccc(CNC(=O)c2ccc(NC(=O)c3nsc4ccccc34)cc2)cc1	.	6.7µM*	.	.	.	.
Cc1nc(NC(=O)c2cccc(-c3cc4ccccc4oc3=O)c2)ccc1Br	-1%	-20%	?	?	?	9%
O=C(Nc1cccnc1)C1OCCc2ccccc21 (centres undefined)	-1%	6%	12%	2%	1%	-2%
SMILES	KinaseGlo FLuc	FLuc counter	NPC1 promoter act	SMN2 splice enh	Rab9 prom act	ELG1 genotoxic
O=[N+]([O-])c1ccccc1CNCCCCO	.	-1%	0%	.	-3%	0%
O=C(Nc1ccccc1)c1sc(N2CCOCC2)nc1-c1ccccc1	2%	6%	-2%	0%	3%	-4%
CN(C(=O)COC(=O)c1sc2ccccc2c1Cl)C1CCCCC1	3%	?	0%	-7%	-4%	-1%
COCCNC(=O)/C(C#N)=C/c1cccc(NC(=O)c2ccccc2Cl)c1	-1%	-20%	22%	24%	16%	14%
COc1ccc(NC(=O)C2C3CCC4C(CCC32)C4(Cl)Cl)cc1 (centres undefined)	-7%	-3%	7%	-12%	1%	-2%
O=C(Nc1ccc(Br)cc1)C1OCCc2ccccc21 (centres undefined)	.	17µM*	24%	.	?	2%
COc1ccc(NC(=O)c2csc3c2CCCC3)cc1	1%	3µM*	2µM*	13µM*	3.2µM*	?
Cc1cc(C(=O)Nc2cnc3ccccc3c2)ccc1[N+](=O)[O-]	1%	?	1.4µM*	13µM*	2.2µM*	?
COc1ccccc1CC(=O)Nc1ccc2c(c1)CCC2	3%	?	-4%	-9%	1%	4%
COc1cc(OC)cc(C(=O)O/N=C(\N)c2ccccn2)c1	.	6.7µM*	0.89µM*	.	0.63µM*	?
CCCCC1(C(=O)OC)NC(c2ccc(O)cc2)C2C(=O)N(c3ccccc3)C(=O)C21 (centres undefined)	.	0%	-1%	.	-2%	0%
Cc1ccc(NC(=O)N(Cc2cccnc2)Cc2ccco2)cc1C	7%	2%	2%	-35%	1%	-1%
Cc1cc(NC(=O)c2cc(-c3ccccc3)on2)n(-c2ccccc2)n1	1%	1%	-2%	?	-1%	0%
Cc1ccc(Cn2ccc(NC(=O)c3cc(-c4ccc(F)cc4)on3)n2)cc1	-1%	-2%	2%	-26%	-5%	8%
Cc1ccc(CCN2CC(C(=O)NCCN3CCOCC3)CC2=O)cc1 (centres undefined)	-1%	-2%	-2%	1%	12%	2%
O=[N+]([O-])c1cc(CN2CCOCC2)c2cccnc2c1O	0%	4%	-13%	-68%	15%	-4%
Cc1nc(-c2cccc(NC(=O)c3cccs3)c2)cs1	1%	24µM*	8%	12%	-4%	0%
O=C(Nc1nc2ccccc2s1)c1ccc([N+](=O)[O-])o1	.	6.7µM*	?	.	?	7%
CN(C(=O)/C=C/c1cnc2ccccc2c1)C1CCCCC1	-2%	4.3µM*	1.6µM*	3.2µM*	1.1µM*	-1%
S=C(NCc1ccco1)Nc1ccc(Br)cc1Cl	1%	27µM*	30%	9%	?	?
COc1cc(/C=C2/SC(=O)NC2=O)ccc1OC(=O)c1ccco1	.	17µM*	0%	.	9%	7%
CCN(CC)CCN1C(=O)c2ccccc2NC1c1cc(OC)c(OC)c(OC)c1 (centres undefined)	-3%	-1%	11%	-5%	?	1%
CNc1nc(-c2ccc3c(c2)CCN3C(=O)c2ccc(F)cc2)cs1	-4%	12µM*	25%	2%	?	3%
